Shown are actives, neighbours in structure and some others; about 1.6% of the full set was active somewhere.
PERK inh – inhibitors of human PERK kinase | 220,000 tested, 0.17% active | inhibition, % at 5.6 µM | CHO PERK-DD fusion, SEAP luminescence translation reporter | Q9NZJ5;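 active = inhibition above the mean inhibition of all tested compounds plus 3 SD, set separately per screening campaign, cut at about 2.9% in these data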;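 note: PERK kinase domain activated by AP20187 dimerizer at 100 nM; 0% = DMSO with dimerizer and 100% = rapamycin at 8.4 µM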
Target sequence (Q9NZJ5 whole entry, looked up, the tested form may be a part): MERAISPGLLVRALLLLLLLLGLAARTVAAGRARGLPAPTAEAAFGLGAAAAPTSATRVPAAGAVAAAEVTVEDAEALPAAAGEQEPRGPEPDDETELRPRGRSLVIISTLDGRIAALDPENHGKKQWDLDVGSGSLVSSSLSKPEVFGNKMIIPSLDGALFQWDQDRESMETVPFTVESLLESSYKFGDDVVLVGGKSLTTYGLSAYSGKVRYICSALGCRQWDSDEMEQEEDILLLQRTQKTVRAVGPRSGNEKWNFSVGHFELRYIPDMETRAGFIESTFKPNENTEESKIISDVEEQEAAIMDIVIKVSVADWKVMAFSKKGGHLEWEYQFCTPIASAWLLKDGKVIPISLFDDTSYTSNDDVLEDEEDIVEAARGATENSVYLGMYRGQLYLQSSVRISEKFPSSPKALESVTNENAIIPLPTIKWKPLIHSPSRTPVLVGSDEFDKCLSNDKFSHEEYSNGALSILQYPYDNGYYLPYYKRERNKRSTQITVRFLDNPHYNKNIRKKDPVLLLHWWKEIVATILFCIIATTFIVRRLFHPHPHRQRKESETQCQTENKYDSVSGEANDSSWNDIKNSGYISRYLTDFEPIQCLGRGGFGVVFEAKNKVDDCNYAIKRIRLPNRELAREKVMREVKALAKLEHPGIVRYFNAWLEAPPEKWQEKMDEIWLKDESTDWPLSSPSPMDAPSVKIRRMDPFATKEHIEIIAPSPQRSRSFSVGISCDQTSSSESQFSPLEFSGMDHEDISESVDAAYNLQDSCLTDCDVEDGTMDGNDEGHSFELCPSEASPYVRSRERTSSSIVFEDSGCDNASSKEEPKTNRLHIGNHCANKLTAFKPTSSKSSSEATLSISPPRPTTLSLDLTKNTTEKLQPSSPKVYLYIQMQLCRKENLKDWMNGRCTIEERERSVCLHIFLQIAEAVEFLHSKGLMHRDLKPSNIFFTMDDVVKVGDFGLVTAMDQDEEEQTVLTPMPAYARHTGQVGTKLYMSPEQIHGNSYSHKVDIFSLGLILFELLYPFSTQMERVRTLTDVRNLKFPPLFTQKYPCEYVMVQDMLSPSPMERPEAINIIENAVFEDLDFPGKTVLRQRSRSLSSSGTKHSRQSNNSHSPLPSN
eIF4H FP inh – inhibitors of RNA binding by human eIF4H | Q15056 | eIF4H fluorescence polarization binding assay | inhibition, % at 35 µM | 290,000 tested, 0.94% active;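 note: calls also rest on retests at 20 µM and on dose response follow-up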
MLLE-PAM2 inh – inhibitors of microRNA-mediated deadenylation, human PABP1 MLLE binding | P11940 | GST-MLLE / FITC-PAM2 fluorescence polarization | inhibition, % at 20 µM | 360,000 tested, 0.36% active; in the data active = inhibition above about 35%, passing the limit was not always enough;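 note: plate controls were DMSO wells with GST-MLLE for no effect and wells lacking GST-MLLE protein for full effect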
PABP FP inh – PABP-poly(A) binding inhibition; PABP-poly(A) RNA binding, fluorescence polarization; calls only at 35 µM; 290,000 tested, 1% active; AID 2014;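 note: calls also rest on retests at 20 µM and on dose response follow-up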
eIF4E-4G inh – blocks eIF4E binding to eIF4G. inhibition, % at 21.7 µM. AID 782. TR-FRET eIF4E-eIF4GI(517-606) binding, 2 h. 220,000 tested, 0.37% active. P63073+Q04637;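 active = inhibition above about 30%, limit read from the data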;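 note: 0% = full FRET control wells and 100% = background wells lacking eIF4GI fragment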
Numbers without * were called inactive. Unless noted, the rule behind the calls is not given here.

CC1(c2nnc(Cc3ccccc3)o2)CC(c2cccc(F)c2)=NO1 (centres undefined) was read as MLLE-PAM2 inh 4.4.
Screening Cc1ccc(S(=O)(=O)N2CCCC(C(=O)Nc3ccc(C(=O)O)cc3)C2)cc1Cl (centres undefined) returned PERK inh 1.5, eIF4H FP inh -10.9, MLLE-PAM2 inh -5.3, PABP FP inh inactive and eIF4E-4G inh 4.2.
`Cc1n(-c2ccccc2)c2ccc(Cl)cc2[n+]1CCO` gave PERK inh 0.1, eIF4H FP inh 0.6, MLLE-PAM2 inh -92.5, PABP FP inh active and eIF4E-4G inh 1.6.
`Cc1ccc(N/C=C2/Sc3ccccc3NC2=O)cc1` gave PERK inh -0.1, eIF4H FP inh inconclusive, MLLE-PAM2 inh -35.5, PABP FP inh active and eIF4E-4G inh 2.6.
`O=C(N/N=C/c1ccncc1)c1ccccc1` gave PERK inh 3.6*, eIF4H FP inh 17.9, MLLE-PAM2 inh -3.3, PABP FP inh inactive and eIF4E-4G inh -3.3.
CN(C)Cc1csc(Nc2ccc(C(F)(F)F)cn2)n1 was read as MLLE-PAM2 inh 4.9.
CCOC(=O)c1sc(NC(=O)C2C3C=CC(C3)C2C(=O)O)nc1C (centres undefined) was read as PERK inh 3.4*, eIF4H FP inh -3.9, MLLE-PAM2 inh 1.6, PABP FP inh inactive and eIF4E-4G inh -10.5.
For O=c1cc(CSc2nnc(NC3CCCCC3)s2)nc2sccn12 the results were PERK inh 0.4, eIF4H FP inh -1.6, MLLE-PAM2 inh 0.5, PABP FP inh inactive and eIF4E-4G inh -1.2.
Screening O=C(CN(c1cccc(C(F)(F)F)c1)S(=O)(=O)c1ccc(Cl)c([N+](=O)[O-])c1)NCc1ccc(F)cc1 returned PERK inh 0.1, eIF4H FP inh -2.0, MLLE-PAM2 inh -7.8, PABP FP inh inactive and eIF4E-4G inh -2.3.
`CC(=O)Nc1ccc(N2CCCCC2)c(C(=O)Nc2cccc(C)c2)c1` gave PERK inh -0.5, eIF4H FP inh -4.2, MLLE-PAM2 inh -1.8, PABP FP inh inactive and eIF4E-4G inh 43.2*.
For Fc1ccc(C2Nc3cccc4cccc(c34)N2)cc1 the results were eIF4H FP inh 52.8*, MLLE-PAM2 inh 4.7 and PABP FP inh active.
`CSc1nc2nc3c(cn2n1)C(=O)CC(c1ccccc1)C3` (centres undefined) gave PERK inh -0.7, eIF4H FP inh 47.9*, MLLE-PAM2 inh 3.4, PABP FP inh active and eIF4E-4G inh 0.5.
Screening CC(C)c1onc(C(=O)NC2CCCC2)c1[N+](=O)[O-] returned PERK inh 0.6, eIF4H FP inh 8.3*, MLLE-PAM2 inh 15.7, PABP FP inh active and eIF4E-4G inh 0.8.
For Cc1ccc(N2CCN(C(=O)c3cc(-c4ccc(F)cc4)[nH]c3C)CC2C)cc1 (centres undefined) the results were eIF4H FP inh inconclusive, MLLE-PAM2 inh -14.5 and PABP FP inh active.
Screening CCc1ccccc1NS(=O)(=O)c1ccc2c(c1)NC(=O)CC(=O)N2 returned PERK inh 0.5, eIF4H FP inh active, MLLE-PAM2 inh -4.3, PABP FP inh active and eIF4E-4G inh -4.1.
For O=C(NNc1ccc(Cl)cc1)c1sccc1Cl the results were PERK inh 1.3, eIF4H FP inh -10.1, MLLE-PAM2 inh 42.0*, PABP FP inh inactive and eIF4E-4G inh 0.5.
`O=S(=O)(c1cccs1)N1CN(Cc2cccs2)c2nc3ccccc3nc21` gave PERK inh -0.5, eIF4H FP inh -0.4, MLLE-PAM2 inh -12.6, PABP FP inh inactive and eIF4E-4G inh -9.8.
For CCN(CC)S(=O)(=O)c1ccc(N2CCOCC2)c(NC(=O)CC(C)(C)C)c1 the results were PERK inh -1.1, eIF4H FP inh 1.3, MLLE-PAM2 inh 5.4, PABP FP inh inactive and eIF4E-4G inh 0.9.
`CCn1c(N)c(C(=O)NCc2cccnc2)sc1=S` gave PERK inh 0.4, eIF4H FP inh 0.8, MLLE-PAM2 inh 38.2, PABP FP inh inactive and eIF4E-4G inh -6.2.
For O=c1[nH]c2ccc(NC(=S)Nc3ccc(F)cc3)cc2[nH]1 the results were PERK inh 0.9, eIF4H FP inh 1.6, MLLE-PAM2 inh 18.9, PABP FP inh inactive and eIF4E-4G inh 4.3.
For Cc1ccccc1-n1c(-c2ccncc2)n[nH]c1=S the results were eIF4H FP inh 0.1, MLLE-PAM2 inh -31.7, PABP FP inh inactive and eIF4E-4G inh -0.9.
`CCn1c(SCc2nc3sc(C(=O)O)c(C)c3c(=O)[nH]2)nc2ccccc21` gave PERK inh 0.9, eIF4H FP inh 83.3*, MLLE-PAM2 inh -30.2, PABP FP inh active and eIF4E-4G inh 30.0.
`CCOC(=O)CC[C@H](NC(=O)Cn1cnc(C(=O)Nc2ccc(C)c(C)c2)n1)C(=O)OCC` gave MLLE-PAM2 inh -10.7.
`O=C1C2C3C=CC(C3)C2C(=O)N1CCCCN1C(=O)C2C3C=CC(C3)C2C1=O` (centres undefined) gave PERK inh -0.3, eIF4H FP inh -11.8, MLLE-PAM2 inh -0.5, PABP FP inh inactive and eIF4E-4G inh 46.1*.
`CCN1C(=O)c2ccc(C(=O)Nc3ccc(O)cc3C)cc2C1=O` gave eIF4H FP inh 7.3, MLLE-PAM2 inh 11.9 and PABP FP inh inactive.
For Cc1occc1-c1nnc(SCC(=O)c2cc3ccccc3oc2=O)o1 the results were PERK inh 0.3, eIF4H FP inh 60.3*, MLLE-PAM2 inh 14.9, PABP FP inh inactive and eIF4E-4G inh -18.6.
Screening CC(=O)N(C)c1ccc(NC(=S)Nc2ccccc2)cc1 returned PERK inh -0.7, eIF4H FP inh 17.8, MLLE-PAM2 inh 13.9, PABP FP inh inactive and eIF4E-4G inh 0.7.
Screening NS(=O)(=O)c1ccc(CCNC(=O)c2cccc(S(=O)(=O)N3CCc4ccccc43)c2)cc1 returned MLLE-PAM2 inh 10.8.
Cc1cccn2c(=O)c3cc(C(=O)N(C)C)n(C)c3nc12 was read as PERK inh 0.4, eIF4H FP inh inconclusive, MLLE-PAM2 inh 52.5* and PABP FP inh inconclusive.
For O=C(O)c1ccc2c(c1)C(=O)N(N1C(=O)c3ccccc3C1=O)C2=O the results were PERK inh 0.7, eIF4H FP inh -11.7, MLLE-PAM2 inh 4.8, PABP FP inh active and eIF4E-4G inh -0.8.
For O=C(COc1coc(CN2CCc3ccccc32)cc1=O)Nc1ccccc1 the results were MLLE-PAM2 inh 2.5.
CC1C/C(=C/c2cccs2)C(=O)/C(=C/c2cccs2)C1 (centres undefined) was read as PERK inh 0.2, eIF4H FP inh 73.7, MLLE-PAM2 inh -18.8, PABP FP inh inactive and eIF4E-4G inh -2.1.
Screening CC1CCCN(C(=O)CN2CCC(c3nc4ccc(Cl)cc4[nH]3)CC2)C1 (centres undefined) returned PERK inh 1.4, eIF4H FP inh 91.0*, MLLE-PAM2 inh 5.3, PABP FP inh active and eIF4E-4G inh -1.3.
O=C(CNS(=O)(=O)c1cccs1)N1CCCCC1 was read as eIF4H FP inh 3.0, MLLE-PAM2 inh 7.5 and PABP FP inh inactive.
For COc1cccc(/C=N/NC(=O)C(=O)N2CCCC2)c1OC the results were PERK inh 3.1*, eIF4H FP inh -8.5, MLLE-PAM2 inh 5.0, PABP FP inh inactive and eIF4E-4G inh -1.0.

Screening data from PubChem BioAssay.
